Bioassay records as filed in PubChem.
D3 ag: activates the human D3 dopamine receptor | P35462 | D3R DiscoveRx beta-arrestin cells, luminescence, 90 min | max activation, % | actives 0.58% (n = 410,000); in the data active means max activation above about 30%; further: 0% is about no effect
Target sequence (P35462 whole entry, looked up): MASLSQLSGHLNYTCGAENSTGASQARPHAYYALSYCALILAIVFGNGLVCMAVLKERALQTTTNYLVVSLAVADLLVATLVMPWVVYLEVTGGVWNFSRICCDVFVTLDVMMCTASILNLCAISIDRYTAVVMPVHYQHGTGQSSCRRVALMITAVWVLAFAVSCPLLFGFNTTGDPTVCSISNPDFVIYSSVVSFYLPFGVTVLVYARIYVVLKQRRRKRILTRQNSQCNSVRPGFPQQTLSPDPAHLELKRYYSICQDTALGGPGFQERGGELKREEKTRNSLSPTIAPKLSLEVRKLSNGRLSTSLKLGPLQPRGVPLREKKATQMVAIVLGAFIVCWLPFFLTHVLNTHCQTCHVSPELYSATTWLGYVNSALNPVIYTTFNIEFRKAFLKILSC
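Agonist-mode cell screen: cells plated at 1500/well and incubated overnight at 37 °C, then exposed to library compounds for 90 min at 37 °C. Detection reagent was added for 30–60 min at room temperature, and luminescence was read.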
Giardia kill: kills Giardia lamblia. Giardia lamblia trophozoite viability. AID 540267. activity change, % at 7.66 µM, hits read low. actives 0.15% (n = 340,000); in the data active means activity change below about -80%; inconclusive means between about -30% and that limit;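 further: parasites exposed to compound for two days anaerobically before the ATP read; on the % scale 0 is the no-effect control and ±100 the full control effect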
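Media and compound were dispensed first, then trophozoites at 100 cells/well; plates sat 48 hrs at 37 deg C without oxygen before ATP luminescence reagent was added and read after 15-30 min at room temperature.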
B2AR arrestin: beta2AR (human) beta-arrestin recruitment activity. actives 0.02% (n = 330,000). beta-arrestin recruitment to beta2AR, cell-based reporter. Potency, µM (top dose mostly 46.1 µM), without a hit: at the highest dose activation, actives largely listed as activators. P07550; active means well fitted activation curve with a large enough effect; inconclusive means small, poorly fitted or top-dose-only effect;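 further: potency means the concentration at half of the fitted maximal effect; 0% = DMSO controls and full agonism = EC100 isoproterenol or metaproterenol; nearly all actives have a fitted effect of over 65% in size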
DRD3 antagonist: blocks the human D3 dopamine receptor; P35462; D3R cells, DiscoveRx beta-arrestin luminescence, antagonist mode; active compounds read low; max response, negative = inhibition, %; actives 2.5% (n = 360,000); in the data active means max response below about -50%; inconclusive means no clear call, values can overlap the other calls; further: on the % scale 0 is the no-effect control and ±100 the full control effect
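Cells expressing the human receptor were seeded at 1500 cells/well, incubated overnight at 37 degrees C in 5% CO2, then exposed to library compounds with dopamine controls for 90 minutes at 37 degrees C before luminescent detection.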
The depositor's hits bear a star; ? = inconclusive; · = not tested or not shown; ! = a repeat was not active. Sampled rows, rich in hits. Any-hit rate of the full collection: about 2.8%.

SMILES	D3 ag	Giardia kill	B2AR arrestin	DRD3 antagonist
Cc1cc(Br)cn2c(Cc3ccsc3)c(-c3ccco3)nc12	-15	·	·	-56*
CCOC(=O)[C@H]1[C@H]2COc3ccc(C)cc3[C@@H]2N2C(=O)c3cc(OC)c(OC)cc3NC(=O)[C@@]12C	-17	?	0%	-60*
O=C(NCCN1CCN(c2cccc(Cl)c2)CC1)Nc1ccccc1C(F)(F)F	-18	·	·	·
Fc1ccc(N2CCN(Cc3c[nH]c4ccccc34)CC2)cc1	·	·	0%	·
COc1ccc(C(CNC(=O)c2oc3ccccc3c2C)N2CCCCC2)cc1 (stereo not drawn)	-24	·	·	·
COc1cc(CN2CCC(C(=O)NC(c3ccc(F)cc3)c3ncccc3C)CC2)cc(OC)c1 (stereo not drawn)	-20	·	·	0
CCCc1nnc(NC(=O)Cn2c(=O)oc3cc(Br)ccc32)s1	1	-1	0%	-29
COc1nc(Cl)cn(-c2ccc(C)cc2)c1=O	3	-11	0%	8
CCOC(=O)c1ccc(NC2SC(=O)N(Cc3cccc(C(=O)O)c3)C2=O)cc1 (stereo not drawn)	11	·	·	·
CCCOC(=O)c1c(NC(=O)/C=C/c2cnn(C)c2C)sc(C(=O)OC)c1C	17	-4	0%	-77*
CC1CCCN(CCOc2ccc3ccccc3c2Br)C1 (stereo not drawn)	-17	-6	0%	-96*
Cc1ccc(S(=O)(=O)N2CCCCC2)cc1NC(=O)CSc1nnc(C2CC2)n1C	-8	12	0%	-71*
CCCCn1nnnc1C(c1ccc(OC)cc1)N1CCN(C/C=C/c2ccccc2)CC1 (stereo not drawn)	-19	·	·	-107*
Cc1ccc(OCC(O)CN2CCN(Cc3ccc4c(c3)OCO4)CC2)cc1C (stereo not drawn)	-9	10	-3%	-16
CC1=CCC(C(C)(C)O)CC1 (stereo not drawn)	-12	·	·	·
CCOc1ccc(C2=NC(c3cccs3)=Nc3ccc(CC)cc3N2)cc1OCC	-12	·	·	·
COc1ccc(OC)c(-c2csc(NC(=O)Cc3ccccc3)n2)c1	-6	-1	4%	4
O=C(NCCS(=O)(=O)N1CCN(c2ccccc2F)CC1)c1cccs1	2	13	-1%	20
COc1ccc(-n2nc([N+](=O)[O-])c(=NCCc3ccc(Cl)cc3)n2O)cc1	0	-84*	0%	-17
O=C(NC(c1ccc(-c2ccccc2)cc1)c1cnccn1)C1CCN(Cc2ccc(Oc3ccccc3)cc2)CC1 (stereo not drawn)	-20	·	·	-54*
CC(=O)Nc1nc(-c2ccccc2)nc(-c2ccccc2OC(C)=O)n1	3	8	0%	3
COc1ccccc1N1C(N)=NC(N)=NC1(C)C	-11	22	0%	-53*!
CN(C)CC(CCC(CN(C)C)C(=O)c1ccccc1)C(=O)c1ccccc1 (stereo not drawn)	-43	3	1%	-80*
CC1CCN(CCc2nc3cc(NC(=O)Nc4ccccc4)ccc3n2C)CC1	-5	-9	0%	-60*
Cc1cccc(C2(c3cccc(C)c3)CC2C(=O)Nc2ccc([N+](=O)[O-])cc2O)c1 (stereo not drawn)	-10	15	-1%	-70*
COc1cc2ccccc2cc1C(=O)NC(=S)Nc1nnn(C)n1	1	5	0%	1
CC[C@@]12C(=O)N(c3cccc(C)c3)C(=O)N1[C@H](c1ccc(OC)cc1)[C@@H]1C(=O)N(C(C)(C)C)C(=O)[C@@H]12	4	-23	-3%	16
COC(=O)[C@H](CCSC)NC(=O)Cn1ccc(N)nc1=O	-3	7	0%	-51*
